Columns and labels:
[1] = target: Sphingosine kinase 1 (Homo sapiens) (UniProt Q9NYA1); details: at 1 µM;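 also: mean SPHK1 inhibition value reported from the GSK PKIS kinase panel screen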
[2] = target: T1, Sphingosine kinase 2 (Homo sapiens) (UniProt Q9NRA0); details: at 0.1 µM
T1 sequence (whole entry): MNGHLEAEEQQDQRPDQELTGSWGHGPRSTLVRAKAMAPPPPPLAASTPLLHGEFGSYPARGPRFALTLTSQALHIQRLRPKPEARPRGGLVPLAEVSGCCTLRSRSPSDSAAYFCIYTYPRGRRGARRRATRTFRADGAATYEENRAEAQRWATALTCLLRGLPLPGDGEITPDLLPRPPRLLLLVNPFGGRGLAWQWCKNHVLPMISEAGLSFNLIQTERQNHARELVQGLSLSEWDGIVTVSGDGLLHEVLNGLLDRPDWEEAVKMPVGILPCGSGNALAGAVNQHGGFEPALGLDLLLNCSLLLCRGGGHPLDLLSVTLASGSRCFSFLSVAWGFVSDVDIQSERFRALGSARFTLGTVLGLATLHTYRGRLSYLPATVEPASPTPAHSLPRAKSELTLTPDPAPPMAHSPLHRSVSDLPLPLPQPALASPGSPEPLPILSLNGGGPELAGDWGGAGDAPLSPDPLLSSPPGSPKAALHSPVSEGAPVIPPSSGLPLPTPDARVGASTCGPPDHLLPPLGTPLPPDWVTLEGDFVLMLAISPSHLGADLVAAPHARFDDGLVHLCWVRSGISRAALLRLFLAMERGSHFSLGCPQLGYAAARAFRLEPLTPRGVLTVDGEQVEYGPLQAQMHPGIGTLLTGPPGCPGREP

[3] = target: T1, Sphingosine kinase 2 (Homo sapiens); details: at 1 µM
[4] = target: Casein kinase II subunit alpha (Homo sapiens) (UniProt P68400); details: at 0.1 µM
Sequence of Casein kinase II subunit alpha (Homo sapiens) (P68400 whole entry, looked up): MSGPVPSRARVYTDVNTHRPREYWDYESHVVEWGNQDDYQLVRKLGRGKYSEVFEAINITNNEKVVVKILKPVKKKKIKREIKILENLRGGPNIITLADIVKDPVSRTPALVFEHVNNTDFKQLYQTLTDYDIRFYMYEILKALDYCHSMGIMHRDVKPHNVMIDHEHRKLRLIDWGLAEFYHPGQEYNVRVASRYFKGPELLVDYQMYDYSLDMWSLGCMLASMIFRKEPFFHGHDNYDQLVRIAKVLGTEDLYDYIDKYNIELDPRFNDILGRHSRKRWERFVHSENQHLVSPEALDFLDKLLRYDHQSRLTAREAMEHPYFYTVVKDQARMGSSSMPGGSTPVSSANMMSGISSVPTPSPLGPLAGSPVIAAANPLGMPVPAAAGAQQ

[5] = target: Casein kinase II subunit alpha (Homo sapiens) (UniProt P68400); details: at 1 µM
[6] = target: T2, Inhibitor of nuclear factor kappa-B kinase subunit alpha (Homo sapiens) (UniProt O15111); details: at 0.1 µM
T2 sequence (whole entry): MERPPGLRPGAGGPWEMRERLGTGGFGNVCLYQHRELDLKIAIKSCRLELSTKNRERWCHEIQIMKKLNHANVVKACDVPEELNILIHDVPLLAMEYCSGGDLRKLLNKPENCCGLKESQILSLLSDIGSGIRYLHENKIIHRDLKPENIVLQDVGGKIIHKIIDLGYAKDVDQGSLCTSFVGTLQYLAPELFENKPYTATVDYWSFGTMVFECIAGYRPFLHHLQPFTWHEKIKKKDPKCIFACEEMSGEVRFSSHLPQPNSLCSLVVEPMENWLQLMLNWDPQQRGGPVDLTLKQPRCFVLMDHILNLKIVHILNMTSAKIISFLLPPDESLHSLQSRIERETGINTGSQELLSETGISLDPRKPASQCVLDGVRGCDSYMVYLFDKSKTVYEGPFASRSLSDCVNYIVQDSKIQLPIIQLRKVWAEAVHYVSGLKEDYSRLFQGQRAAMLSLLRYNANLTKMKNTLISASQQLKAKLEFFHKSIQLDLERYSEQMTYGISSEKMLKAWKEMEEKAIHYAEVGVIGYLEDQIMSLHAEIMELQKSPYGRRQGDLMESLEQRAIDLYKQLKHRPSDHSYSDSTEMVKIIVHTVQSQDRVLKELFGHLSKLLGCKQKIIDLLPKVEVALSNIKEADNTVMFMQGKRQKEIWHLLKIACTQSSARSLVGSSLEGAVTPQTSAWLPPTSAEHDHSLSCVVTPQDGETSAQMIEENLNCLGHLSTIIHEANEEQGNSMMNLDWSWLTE

[7] = target: T2, Inhibitor of nuclear factor kappa-B kinase subunit alpha (Homo sapiens); details: at 1 µM
[8] = target: T3, Inhibitor of nuclear factor kappa-B kinase subunit beta (Homo sapiens) (UniProt O14920); details: at 0.1 µM
T3 sequence (whole entry): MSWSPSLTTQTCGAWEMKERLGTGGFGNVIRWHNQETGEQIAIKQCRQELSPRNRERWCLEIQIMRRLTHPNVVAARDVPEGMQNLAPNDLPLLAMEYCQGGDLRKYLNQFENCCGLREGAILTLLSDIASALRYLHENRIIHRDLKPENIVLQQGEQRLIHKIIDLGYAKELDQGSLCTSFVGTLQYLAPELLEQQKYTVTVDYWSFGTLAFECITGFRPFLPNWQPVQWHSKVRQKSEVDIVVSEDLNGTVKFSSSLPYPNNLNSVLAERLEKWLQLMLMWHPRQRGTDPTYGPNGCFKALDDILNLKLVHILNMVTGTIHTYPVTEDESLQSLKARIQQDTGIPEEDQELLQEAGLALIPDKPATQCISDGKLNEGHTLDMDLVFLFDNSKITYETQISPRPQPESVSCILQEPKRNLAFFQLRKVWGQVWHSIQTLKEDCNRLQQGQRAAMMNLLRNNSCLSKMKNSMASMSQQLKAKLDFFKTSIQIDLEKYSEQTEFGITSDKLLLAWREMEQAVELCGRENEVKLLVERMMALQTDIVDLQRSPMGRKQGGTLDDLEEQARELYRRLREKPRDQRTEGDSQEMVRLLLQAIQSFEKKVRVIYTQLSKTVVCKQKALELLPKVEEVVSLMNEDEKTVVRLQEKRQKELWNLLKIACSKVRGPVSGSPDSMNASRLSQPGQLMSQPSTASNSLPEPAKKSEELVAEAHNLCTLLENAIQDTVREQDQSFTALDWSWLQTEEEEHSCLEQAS

[9] = target: T3, Inhibitor of nuclear factor kappa-B kinase subunit beta (Homo sapiens); details: at 1 µM
[10] = target: T4, Inhibitor of nuclear factor kappa-B kinase subunit epsilon (Homo sapiens) (UniProt Q14164); details: at 0.1 µM
T4 sequence (whole entry): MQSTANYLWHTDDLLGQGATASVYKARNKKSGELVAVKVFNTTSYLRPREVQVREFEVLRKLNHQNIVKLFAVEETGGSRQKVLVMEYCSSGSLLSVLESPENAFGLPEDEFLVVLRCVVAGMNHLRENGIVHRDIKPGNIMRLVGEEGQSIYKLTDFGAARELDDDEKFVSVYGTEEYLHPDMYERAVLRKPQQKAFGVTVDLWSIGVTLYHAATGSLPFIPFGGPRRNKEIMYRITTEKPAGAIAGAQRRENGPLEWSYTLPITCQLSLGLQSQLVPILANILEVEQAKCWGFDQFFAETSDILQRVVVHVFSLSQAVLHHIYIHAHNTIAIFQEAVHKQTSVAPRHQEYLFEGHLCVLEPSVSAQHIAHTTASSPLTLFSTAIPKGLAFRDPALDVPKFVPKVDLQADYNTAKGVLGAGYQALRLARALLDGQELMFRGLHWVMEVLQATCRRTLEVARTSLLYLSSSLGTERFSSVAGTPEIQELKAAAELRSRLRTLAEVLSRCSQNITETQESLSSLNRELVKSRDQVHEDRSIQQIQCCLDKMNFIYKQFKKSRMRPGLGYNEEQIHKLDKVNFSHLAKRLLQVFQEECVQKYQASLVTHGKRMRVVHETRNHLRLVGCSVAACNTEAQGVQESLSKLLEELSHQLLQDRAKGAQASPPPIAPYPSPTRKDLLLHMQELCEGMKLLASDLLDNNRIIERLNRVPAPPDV

[11] = target: T4, Inhibitor of nuclear factor kappa-B kinase subunit epsilon (Homo sapiens); details: at 1 µM
[12] = target: T5, Serine/threonine-protein kinase Nek1 (Homo sapiens) (UniProt Q96PY6); details: at 0.1 µM
T5 sequence (whole entry): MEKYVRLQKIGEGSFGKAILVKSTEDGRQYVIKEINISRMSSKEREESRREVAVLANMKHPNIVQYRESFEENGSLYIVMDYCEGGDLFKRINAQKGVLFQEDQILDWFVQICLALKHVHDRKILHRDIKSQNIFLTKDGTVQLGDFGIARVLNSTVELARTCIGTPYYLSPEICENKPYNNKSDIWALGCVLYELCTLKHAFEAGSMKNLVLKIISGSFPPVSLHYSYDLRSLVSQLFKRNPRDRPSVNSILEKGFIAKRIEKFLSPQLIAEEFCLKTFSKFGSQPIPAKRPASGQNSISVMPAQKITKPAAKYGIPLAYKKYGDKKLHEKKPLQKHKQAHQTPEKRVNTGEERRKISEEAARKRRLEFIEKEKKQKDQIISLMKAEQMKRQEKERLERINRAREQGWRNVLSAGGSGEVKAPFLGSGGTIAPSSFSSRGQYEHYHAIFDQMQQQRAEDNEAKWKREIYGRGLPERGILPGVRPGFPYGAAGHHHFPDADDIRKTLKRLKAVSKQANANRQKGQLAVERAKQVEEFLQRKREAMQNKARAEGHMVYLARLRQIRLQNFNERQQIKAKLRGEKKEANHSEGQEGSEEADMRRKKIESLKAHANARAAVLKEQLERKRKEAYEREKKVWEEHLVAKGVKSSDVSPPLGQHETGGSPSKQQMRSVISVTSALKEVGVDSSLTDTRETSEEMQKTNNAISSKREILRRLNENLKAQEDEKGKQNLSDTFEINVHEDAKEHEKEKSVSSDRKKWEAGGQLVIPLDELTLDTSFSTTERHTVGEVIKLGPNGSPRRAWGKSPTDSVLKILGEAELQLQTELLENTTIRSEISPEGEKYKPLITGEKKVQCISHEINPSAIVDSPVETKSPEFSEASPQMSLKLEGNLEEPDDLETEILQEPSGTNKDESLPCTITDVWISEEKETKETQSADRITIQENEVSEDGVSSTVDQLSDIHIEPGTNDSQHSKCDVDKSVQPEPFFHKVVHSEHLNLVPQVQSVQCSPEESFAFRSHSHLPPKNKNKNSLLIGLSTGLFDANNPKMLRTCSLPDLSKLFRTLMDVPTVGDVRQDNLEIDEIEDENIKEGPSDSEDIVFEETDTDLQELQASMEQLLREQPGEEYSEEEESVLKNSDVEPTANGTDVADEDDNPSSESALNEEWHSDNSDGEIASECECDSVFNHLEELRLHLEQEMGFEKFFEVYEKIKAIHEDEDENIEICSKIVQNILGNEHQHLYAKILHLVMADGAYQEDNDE

[13] = target: T5, Serine/threonine-protein kinase Nek1 (Homo sapiens); details: at 1 µM
[14] = target: T6, Serine/threonine-protein kinase Nek2 (Homo sapiens) (UniProt P51955); details: at 0.1 µM
T6 sequence (whole entry): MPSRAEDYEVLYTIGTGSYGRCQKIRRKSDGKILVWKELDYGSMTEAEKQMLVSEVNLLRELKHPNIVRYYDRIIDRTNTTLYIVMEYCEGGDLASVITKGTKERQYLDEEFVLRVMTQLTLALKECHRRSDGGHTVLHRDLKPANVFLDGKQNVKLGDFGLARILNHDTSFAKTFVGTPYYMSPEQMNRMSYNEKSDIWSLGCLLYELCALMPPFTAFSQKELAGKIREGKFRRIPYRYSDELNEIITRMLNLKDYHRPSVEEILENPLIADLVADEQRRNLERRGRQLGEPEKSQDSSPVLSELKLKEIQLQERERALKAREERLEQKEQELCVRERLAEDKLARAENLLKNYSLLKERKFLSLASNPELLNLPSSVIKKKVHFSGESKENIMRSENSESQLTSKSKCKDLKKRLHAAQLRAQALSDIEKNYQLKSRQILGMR

[15] = target: T6, Serine/threonine-protein kinase Nek2 (Homo sapiens); details: at 1 µM
[16] = target: Serine/threonine-protein kinase Nek6 (Homo sapiens) (UniProt Q9HC98); details: at 0.1 µM
Sequence of Serine/threonine-protein kinase Nek6 (Homo sapiens) (Q9HC98 whole entry): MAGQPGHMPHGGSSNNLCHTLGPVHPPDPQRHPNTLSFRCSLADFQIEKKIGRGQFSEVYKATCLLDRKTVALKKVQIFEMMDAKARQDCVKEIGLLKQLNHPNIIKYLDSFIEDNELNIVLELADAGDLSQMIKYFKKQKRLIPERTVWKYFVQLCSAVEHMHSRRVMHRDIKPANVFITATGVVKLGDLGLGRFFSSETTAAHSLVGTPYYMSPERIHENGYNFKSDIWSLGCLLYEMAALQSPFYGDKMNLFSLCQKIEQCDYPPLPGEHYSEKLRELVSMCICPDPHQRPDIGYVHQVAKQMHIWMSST

[17] = target: Serine/threonine-protein kinase Nek6 (Homo sapiens) (UniProt Q9HC98); details: at 1 µM
[18] = target: Serine/threonine-protein kinase Nek7 (Homo sapiens) (UniProt Q8TDX7); details: at 0.1 µM
Sequence of Serine/threonine-protein kinase Nek7 (Homo sapiens) (Q8TDX7 whole entry, looked up): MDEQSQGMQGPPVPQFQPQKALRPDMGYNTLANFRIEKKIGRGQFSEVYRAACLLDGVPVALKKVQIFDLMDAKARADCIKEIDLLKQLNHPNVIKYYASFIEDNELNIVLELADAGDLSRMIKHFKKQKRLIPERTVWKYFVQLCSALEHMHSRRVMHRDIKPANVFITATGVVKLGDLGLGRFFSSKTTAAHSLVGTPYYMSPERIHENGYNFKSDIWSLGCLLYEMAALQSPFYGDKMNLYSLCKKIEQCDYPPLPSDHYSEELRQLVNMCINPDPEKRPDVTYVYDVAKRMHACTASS

[19] = target: Serine/threonine-protein kinase Nek7 (Homo sapiens) (UniProt Q8TDX7); details: at 1 µM
[20] = target: T7, Serine/threonine-protein kinase Nek9 (Homo sapiens) (UniProt Q8TD19); details: at 0.1 µM;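 also: reported value is the mean percent inhibition of NEK9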
T7 sequence (whole entry): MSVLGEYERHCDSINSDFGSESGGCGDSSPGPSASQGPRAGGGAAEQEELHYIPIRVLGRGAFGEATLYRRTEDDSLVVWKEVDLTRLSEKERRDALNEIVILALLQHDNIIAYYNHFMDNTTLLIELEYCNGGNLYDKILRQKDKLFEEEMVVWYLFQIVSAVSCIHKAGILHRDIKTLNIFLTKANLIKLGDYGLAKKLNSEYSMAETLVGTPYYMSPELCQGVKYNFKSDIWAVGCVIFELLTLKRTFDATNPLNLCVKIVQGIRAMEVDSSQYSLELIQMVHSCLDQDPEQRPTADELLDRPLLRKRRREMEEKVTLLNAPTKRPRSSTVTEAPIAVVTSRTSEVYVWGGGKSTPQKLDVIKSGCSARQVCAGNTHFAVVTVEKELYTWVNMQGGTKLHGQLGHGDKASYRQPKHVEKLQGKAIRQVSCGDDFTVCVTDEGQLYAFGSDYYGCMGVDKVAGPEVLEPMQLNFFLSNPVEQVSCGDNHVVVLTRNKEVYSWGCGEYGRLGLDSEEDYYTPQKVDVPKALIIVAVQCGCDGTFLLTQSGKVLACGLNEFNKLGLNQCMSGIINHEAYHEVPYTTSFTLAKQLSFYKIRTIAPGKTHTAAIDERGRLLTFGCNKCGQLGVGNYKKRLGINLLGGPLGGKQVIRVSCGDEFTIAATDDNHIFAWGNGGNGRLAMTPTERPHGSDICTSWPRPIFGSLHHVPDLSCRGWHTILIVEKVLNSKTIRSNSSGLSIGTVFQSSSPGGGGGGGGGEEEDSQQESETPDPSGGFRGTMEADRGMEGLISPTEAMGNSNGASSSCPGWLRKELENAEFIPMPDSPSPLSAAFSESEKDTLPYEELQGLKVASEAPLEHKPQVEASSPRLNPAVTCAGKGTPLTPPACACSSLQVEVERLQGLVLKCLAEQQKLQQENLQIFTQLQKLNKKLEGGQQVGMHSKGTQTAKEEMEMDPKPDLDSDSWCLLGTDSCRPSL

Sequence of Sphingosine kinase 1 (Homo sapiens) (Q9NYA1 whole entry): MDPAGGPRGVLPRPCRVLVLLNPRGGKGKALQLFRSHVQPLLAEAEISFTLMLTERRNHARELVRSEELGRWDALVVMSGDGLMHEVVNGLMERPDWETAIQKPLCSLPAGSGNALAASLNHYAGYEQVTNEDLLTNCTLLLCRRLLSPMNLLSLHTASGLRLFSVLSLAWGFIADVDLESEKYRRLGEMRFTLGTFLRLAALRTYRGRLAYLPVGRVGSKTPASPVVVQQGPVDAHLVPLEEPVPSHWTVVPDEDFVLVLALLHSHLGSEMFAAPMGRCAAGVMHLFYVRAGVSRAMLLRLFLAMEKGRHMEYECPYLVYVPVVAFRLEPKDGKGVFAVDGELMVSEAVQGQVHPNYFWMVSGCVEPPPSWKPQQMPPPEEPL

SMILES	inhibition [1] [%]	inhibition [2] [%]	inhibition [3] [%]	inhibition [4] [%]	inhibition [5] [%]	inhibition [6] [%]	inhibition [7] [%]	inhibition [8] [%]	inhibition [9] [%]	inhibition [10] [%]	inhibition [11] [%]	inhibition [12] [%]	inhibition [13] [%]	inhibition [14] [%]	inhibition [15] [%]	inhibition [16] [%]	inhibition [17] [%]	inhibition [18] [%]	inhibition [19] [%]	inhibition [20] [%]
O=S(=O)(CCOCc1ccc(-c2ccc3ncnc(Nc4ccc(OCc5cccc(F)c5)c(Cl)c4)c3c2)o1)c1ccccc1	1.2	0.14	14.2	1.35	4.52	1.54	4.26	-0.1	0.7	1.59	0.73	1.11	1.59	3.36	2.18	0.77	0.7	1.66	5.83	5
C[C@@H](Oc1cc(-n2cnc3ccc(OCC4CCN(C)CC4)cc32)sc1C(N)=O)c1ccccc1C(F)(F)F	1.96	-2.47	-0.08	6.68	7.31	-3.27	-3.79	-5.4	-3.39	-3.26	-1.35	18.4	60.5	23.6	69.2	-1.61	0.33	-2.74	-0.71	88.3
COc1cccc(-n2ncc3c(N/N=C/c4ccc(C)cc4)ncnc32)c1	1.5	0.29	-0.22	-0.43	23.1	12	9.99	6.84	9.36	5.66	6.9	5.55	9.78	8.39	10.7	3.25	3.08	4.05	10.1	9.27

Reference: ChEMBL document CHEMBL1961873, “Compounds: GSK PKIS; Assays: Nanosyn kinase panel” (2012)
